# A selection: hits, their analogues and other compounds. The true share with any hit is near 6.8%.
# Spn DPM-DC inh: S. pneumoniae DPM-DC inhibitors, primary screen, biochemical, PK/LDH-coupled NADH fluorescence; purified DPM-DC; calls only at 10 µM; 65,000 compounds, 0.49% hits; AID 556, 2006;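 active = the 320 compounds with the highest percent inhibition in the single-dose primary screen, excluding strongly autofluorescent ones, cut at about 32% in these data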;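 note: kinetic rate of NADH fluorescence loss reporting ADP formed by the decarboxylase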
# NADH coupling: inhibitors of PK/LDH coupling enzymes, profiling panel, artefact control, biochemical, MLSMR library; coupled PK/LDH NADH assays, four targets; 65,000 compounds, 0.02% hits; IC50, µM (doses to about 10 µM), for the others: top-dose inhibition;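 active = single-dose screening hits from any of four coupled enzyme assays that gave an IC50 when retested across doses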;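 note: the DPM-DC format reads NADH fluorescence rather than 340 nm absorbance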
# Spn PMK inh: S. pneumoniae PMK inhibitors, primary screen, biochemical, mevalonate pathway, pilot trial included | purified PMK, PK/LDH-coupled NADH absorbance 340 nm | 65,000 compounds, 0.49% hits | inhibition, % at 10 µM;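 active = top-ranked compounds by inhibition in the single 10 µM screen, taking a fixed number of the strongest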;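 note: 0% = full reaction with DMSO carrier and 100% = background rate without enzyme reaction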
# Abs 340nm: compound light absorbance at 340 nm, profiling panel, artefact control, biochemical, MLSMR library, data from PS, PMK, MK assays. compound absorbance at 340 nm, fold over control. fold change at 10 µM. 65,000 tested, under 10 active;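 active = at 10 µM dose, initial 340 nm absorbance at least 2 fold that of control wells; inactive = change under 2 fold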;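 note: initial absorbance extrapolated from kinetic A340 decline of NADH oxidation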
# Spn MK inh: S. pneumoniae MK inhibitors, primary screen, biochemical, PK/LDH-coupled NADH absorbance. AID 555, 2006. inhibition, % at 10 µM. purified MK, PK/LDH-coupled NADH absorbance 340 nm. mevalonate kinase [Streptococcus pneumoniae D39]. 65,000 compounds, 0.48% hits;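 active = ranked among the strongest by inhibition in the single 10 µM screen, a fixed top-ranked set picked for dose follow-up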
# Autofluor 339: intrinsic fluorescence of library compounds, ex339/em460 – biochemical, MLSMR library, data from DPM-DC assay, artefact control, profiling panel; compound autofluorescence, ex339/em460 nm, NADH buffer; stronger effect = higher value; 1 = no-compound wells, NADH background; fluorescence fold increase at 10 µM; 65,000 compounds, 5.5% hits;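 active = at 10 µM, mean starting fluorescence two-fold or more over control wells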;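 note: signal is the first read of a kinetic run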
# An asterisk follows results filed as active; i = inactive; / = not tested or not shown; + = active, no number.
SMILES,Spn DPM-DC inh,NADH coupling,Spn PMK inh,Abs 340nm,Spn MK inh,Autofluor 339
CSc1nnc(-c2ccccc2)o1,i,3%,2,1,7,1.1
N#Cc1c(N)oc(-c2ccccc2)c1-c1ccccc1,i,4%,0,1.1,13,1.3
CCc1nnc2sc(-c3ccc(NC(=O)CSc4ccc(Cl)cc4)cc3)nn12,+,17%,7,1.1,10,3*
Cn1c(=O)c2c(nc(CN3CCc4ccccc4C3)n2CCc2ccccc2)n(C)c1=O,i,9%,14,0.98,13,1.1
CCOC(=O)Cc1c(C)c2c(C)[nH]nc2oc1=O,i,7%,15,0.98,0,1.3
N#Cc1nc(-c2ccco2)oc1N1CCN(Cc2ccccc2)CC1,i,12%,13,1.1,14,1.7
Cn1c(=O)c2c(SCC(=O)NCc3ccco3)nc(CC(C)(C)C)nc2n(C)c1=O,i,1%,0,1,4,1.1
COCCn1c(-c2ccco2)nc2nc3ccccc3nc21,/,4%,7,1,7,3*
CCCOC(=O)c1ccc(OCC(O)CN2C(=O)NC(C)(C)C2=O)cc1 (configuration not stated),i,6%,8,1,6,1.1
O=C(COc1nnc2ccccn12)N1CCN(S(=O)(=O)c2ccccc2)CC1,/,4%,13,1,12,3.4*
C=CCn1c(COc2cccc(C)c2)nnc1SCC(=O)NC(=O)NCc1ccco1,i,2%,17,1,3,1
CCOc1cccc(-c2nc(C(N)=O)c3[nH]c(=O)n(-c4cccc(Cl)c4)c3n2)c1O,i,3%,5,1,4,1
COc1ccccc1NC(=O)c1nc[nH]c1C(=O)Nc1ccccc1OC,i,8%,14,1,7,2.3*
Cc1cc(C(=O)OCC(=O)Nc2ccc(S(=O)(=O)N3CCOCC3)cc2)c(C)o1,i,4%,9,1,2,1.1
CN(C(=O)c1cccnc1)c1nnc(-c2ccccn2)s1,i,12%,20,0.94,6,2.2*
COc1ccc2[nH]c3c(c2c1)CCn1c-3nc2ccccc2c1=O,/,5%,0,1.1,9,2.2*
CCOC(=O)C1CCN(C(=O)C2CCN(S(=O)(=O)c3cccc4cccnc34)CC2)CC1,i,11%,12,1.1,21,1.1
N=c1oc2ccc3ccccc3c2cc1-c1nnc2n1CCCCC2,/,9%,13,1.1,4,2.1*
CCCCn1c(SCC(=O)NCc2ccccc2)nc2ccc(N3CCOCC3)cc2c1=O,i,5%,3,1,5,2.2*
CCN(CC)S(=O)(=O)c1ccc(NC(=O)Cn2cnc3ccccc3c2=O)cc1,i,2%,9,1,6,1
CC1(C)Cc2nc(NCCCO)c(C#N)cc2CO1,/,2%,4,1.1,0,2.4*
CC(C)OCCCn1c(-c2ccco2)nc2nc3ccccc3nc21,/,8%,7,1.1,8,3.8*
CN(C)c1nc2sc3c(c2c(=O)n1C)CC(C)(C)OC3,i,7%,10,1.1,10,1.1
COc1cc(CCC(=O)N2CCN(S(=O)(=O)c3ccc(C)c(C)c3)CC2)cc(OC)c1OC,i,6%,18,0.99,0,1
CC(C)Cc1cc(C(=O)N2CCN(c3ccc(F)cc3)CC2)no1,i,8%,11,1,13,1
SMILES,Spn DPM-DC inh,NADH coupling,Spn PMK inh,Abs 340nm,Spn MK inh,Autofluor 339
Cc1[nH]n2c(=O)c3c(nc2c1-c1ccccc1)CCCC3,i,6%,9,1,3,1.5
COc1cc2cc(CN(CCO)S(=O)(=O)c3ccccc3Cl)c(=O)[nH]c2cc1OC,i,15%,6,1,8,3.1*
Cc1cc(N2CCOCC2)nc2ccc(NC(=O)CCC(=O)N3CCC(C)CC3)cc12,/,7%,10,1,4,4.8*
N#Cc1nc(-c2ccco2)oc1NCc1ccco1,/,5%,13,1,12,2.4*
CCOc1ccc(N(CC(=O)NC(C)(C)C)C(=O)c2ccco2)cc1,i,2%,1,1,6,1.1
O=C(COC(=O)c1cc(S(=O)(=O)N2CCCCC2)ccc1N1CCOCC1)NC1CCCCC1,i,4%,10,1.1,2,1.1
Cc1cc(=O)[nH]c(/N=C(\N)Nc2cccc3ccccc23)n1,+,22%,19,1,9,1.1
COC(=O)c1ccc(C(=O)OC)c(NC(=O)CCc2ccc(C)o2)c1,i,6%,1,1,7,1.4
Cc1ccc(OCCN2C(=O)OC(C)(C)C2(C)O)cc1 (configuration not stated),i,6%,13,0.98,4,1.1
CCN(CC)c1ccc(NC(=O)c2ccc(Br)o2)c(C)c1,i,5%,5,1.1,10,1.1
CCCn1c(-c2ccccc2)nc2c(=O)n(C)c(=O)[nH]c21,/,0%,0,1.1,0,2.2*
CC1=C(C(=O)OCCOC(C)C)C(c2cccnc2)C2=C(CCCC2=O)N1 (configuration not stated),/,2%,1,1.1,2,2.2*
CCOc1cc(NC(=O)c2ccco2)c(OCC)cc1NC(=O)c1cc(OC)c(OC)c(OC)c1,/,5%,3,1.1,7,4*
CCN1CCN(CCCNC(=O)C2c3ccccc3C(=O)N(C)C2c2ccc(OC)cc2)CC1 (configuration not stated),i,2%,0,1,3,1
CC(=N/O)/C(=N\O)c1ccc(C)o1,i,1%,0,0.99,4,1.1
c1c2c(cc3sc(N4CCCCC4)nc13)OCO2,i,8%,18,1,6,1.1
CCOC(=O)c1[nH]c2ccc(OC)cc2c1NC(=O)CN1CCN(c2ccccn2)CC1,+,25%,41,1,0,2
O=C(NCc1ccccc1)C1C2C=CC3(CN(Cc4cccnc4)C(=O)C13)O2 (configuration not stated),i,11%,27*,0.99,0,0.98
